Reference: the supplement of paper PMC11732987, “Enantioselective OTUD7B fragment discovery through chemoproteomics screening and high-throughput optimisation” (Communications Chemistry, 2025)

Assays:
Test in all cases: log2 ratio of Biotin-Ahx-Ub-VS probe labelling (fragment/DMSO); higher = less target engagement (more negative = stronger competition), active = hit call of the paper (q ≤ 0.05, log2 ratio ≤ -1)
Details in all cases: compound concentration: 200 uM; treatment time: 3 h
OTUD6B = biological target: T1, OTUD6B (UniProt Q8N6M0)
T1 sequence (whole entry): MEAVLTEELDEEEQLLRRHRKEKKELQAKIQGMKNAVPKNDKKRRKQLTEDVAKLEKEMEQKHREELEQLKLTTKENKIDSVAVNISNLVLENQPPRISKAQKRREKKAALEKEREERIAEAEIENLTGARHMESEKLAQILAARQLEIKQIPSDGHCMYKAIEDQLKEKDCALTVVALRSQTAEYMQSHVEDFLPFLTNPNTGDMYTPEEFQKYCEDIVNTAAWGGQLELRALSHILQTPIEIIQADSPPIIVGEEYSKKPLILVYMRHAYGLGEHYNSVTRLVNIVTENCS
In short: (§1)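 Global-median-normalised Spectronaut label-free quantities were compared by unpaired t-test, and values are average log2 ratios of fragment over vehicle. Only proteins with ≥2 unique peptides were used. HEK293T lysate (495 µg per sample) was treated in triplicate with fragment at 200 µM or vehicle for 3 h and then with Biotin-Ahx-Ub-VS at 0.5 µM final for 1 h. Labelled DUBs were then NeutrAvidin-enriched, digested with LysC and trypsin, and run by diaPASEF LC-MS/MS.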

OTUD7B = biological target: T2, OTUD7B (UniProt Q6GQQ9)
T2 sequence (whole entry): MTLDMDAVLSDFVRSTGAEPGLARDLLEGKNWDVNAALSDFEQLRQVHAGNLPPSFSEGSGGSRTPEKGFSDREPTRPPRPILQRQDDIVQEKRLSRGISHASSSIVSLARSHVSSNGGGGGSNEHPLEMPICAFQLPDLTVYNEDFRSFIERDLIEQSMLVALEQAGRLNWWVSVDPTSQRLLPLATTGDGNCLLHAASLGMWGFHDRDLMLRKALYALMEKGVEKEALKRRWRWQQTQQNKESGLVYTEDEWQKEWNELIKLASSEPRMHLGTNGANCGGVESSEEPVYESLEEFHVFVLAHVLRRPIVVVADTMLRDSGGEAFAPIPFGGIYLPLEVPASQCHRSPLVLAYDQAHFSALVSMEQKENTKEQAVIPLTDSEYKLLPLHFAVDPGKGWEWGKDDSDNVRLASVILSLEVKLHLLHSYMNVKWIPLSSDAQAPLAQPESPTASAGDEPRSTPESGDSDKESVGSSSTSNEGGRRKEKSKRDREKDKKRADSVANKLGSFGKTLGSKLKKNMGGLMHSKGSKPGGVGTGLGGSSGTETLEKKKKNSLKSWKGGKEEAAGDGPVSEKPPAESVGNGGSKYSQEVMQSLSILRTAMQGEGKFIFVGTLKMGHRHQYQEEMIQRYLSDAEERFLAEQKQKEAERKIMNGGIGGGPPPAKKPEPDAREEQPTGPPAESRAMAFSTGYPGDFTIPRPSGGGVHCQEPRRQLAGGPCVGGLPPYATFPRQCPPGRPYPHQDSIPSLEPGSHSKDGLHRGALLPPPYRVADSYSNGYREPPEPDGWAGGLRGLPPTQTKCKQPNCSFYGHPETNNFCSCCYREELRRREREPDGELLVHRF
In short: as §1

PRPF8 = PRPF8 (UniProt Q6P2Q9)
In short: as §1

PSMD7 = biological target: T3, PSMD7 (UniProt P51665)
T3 sequence (whole entry): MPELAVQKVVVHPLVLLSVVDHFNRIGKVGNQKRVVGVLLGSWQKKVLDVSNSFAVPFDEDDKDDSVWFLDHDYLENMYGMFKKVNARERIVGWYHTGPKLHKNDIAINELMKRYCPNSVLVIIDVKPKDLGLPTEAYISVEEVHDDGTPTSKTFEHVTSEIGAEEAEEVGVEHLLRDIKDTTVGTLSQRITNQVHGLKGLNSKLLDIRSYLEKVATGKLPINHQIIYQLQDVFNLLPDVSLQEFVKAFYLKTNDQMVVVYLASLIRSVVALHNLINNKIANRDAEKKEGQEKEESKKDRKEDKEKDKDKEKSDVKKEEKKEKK
In short: as §1

UCHL1 = UCHL1 (UniProt P09936)
In short: as §1

UCHL3 = biological target: T4, UCHL3 (UniProt P15374)
T4 sequence (whole entry): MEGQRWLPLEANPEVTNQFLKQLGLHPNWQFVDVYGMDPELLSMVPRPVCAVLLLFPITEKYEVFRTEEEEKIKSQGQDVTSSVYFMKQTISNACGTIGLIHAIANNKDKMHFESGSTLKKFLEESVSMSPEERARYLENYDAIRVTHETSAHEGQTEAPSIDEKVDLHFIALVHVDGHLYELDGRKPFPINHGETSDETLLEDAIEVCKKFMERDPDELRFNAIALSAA
In short: as §1

UCHL5 = biological target: T5, UCHL5 (UniProt Q9Y5K5)
T5 sequence (whole entry): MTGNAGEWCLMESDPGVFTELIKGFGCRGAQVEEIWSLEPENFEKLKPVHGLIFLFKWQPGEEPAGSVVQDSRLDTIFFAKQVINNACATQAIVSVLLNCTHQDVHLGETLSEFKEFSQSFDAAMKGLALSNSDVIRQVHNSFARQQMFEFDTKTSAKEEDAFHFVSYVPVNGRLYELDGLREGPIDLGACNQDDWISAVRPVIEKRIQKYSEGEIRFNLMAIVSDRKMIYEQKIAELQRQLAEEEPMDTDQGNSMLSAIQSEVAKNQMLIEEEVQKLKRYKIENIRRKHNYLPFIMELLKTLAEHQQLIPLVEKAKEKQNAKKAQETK
In short: as §1

USP10 = USP10 (UniProt Q14694)
In short: as §1

USP15 = biological target: T6, USP15 (UniProt Q9Y4E8)
T6 sequence (whole entry): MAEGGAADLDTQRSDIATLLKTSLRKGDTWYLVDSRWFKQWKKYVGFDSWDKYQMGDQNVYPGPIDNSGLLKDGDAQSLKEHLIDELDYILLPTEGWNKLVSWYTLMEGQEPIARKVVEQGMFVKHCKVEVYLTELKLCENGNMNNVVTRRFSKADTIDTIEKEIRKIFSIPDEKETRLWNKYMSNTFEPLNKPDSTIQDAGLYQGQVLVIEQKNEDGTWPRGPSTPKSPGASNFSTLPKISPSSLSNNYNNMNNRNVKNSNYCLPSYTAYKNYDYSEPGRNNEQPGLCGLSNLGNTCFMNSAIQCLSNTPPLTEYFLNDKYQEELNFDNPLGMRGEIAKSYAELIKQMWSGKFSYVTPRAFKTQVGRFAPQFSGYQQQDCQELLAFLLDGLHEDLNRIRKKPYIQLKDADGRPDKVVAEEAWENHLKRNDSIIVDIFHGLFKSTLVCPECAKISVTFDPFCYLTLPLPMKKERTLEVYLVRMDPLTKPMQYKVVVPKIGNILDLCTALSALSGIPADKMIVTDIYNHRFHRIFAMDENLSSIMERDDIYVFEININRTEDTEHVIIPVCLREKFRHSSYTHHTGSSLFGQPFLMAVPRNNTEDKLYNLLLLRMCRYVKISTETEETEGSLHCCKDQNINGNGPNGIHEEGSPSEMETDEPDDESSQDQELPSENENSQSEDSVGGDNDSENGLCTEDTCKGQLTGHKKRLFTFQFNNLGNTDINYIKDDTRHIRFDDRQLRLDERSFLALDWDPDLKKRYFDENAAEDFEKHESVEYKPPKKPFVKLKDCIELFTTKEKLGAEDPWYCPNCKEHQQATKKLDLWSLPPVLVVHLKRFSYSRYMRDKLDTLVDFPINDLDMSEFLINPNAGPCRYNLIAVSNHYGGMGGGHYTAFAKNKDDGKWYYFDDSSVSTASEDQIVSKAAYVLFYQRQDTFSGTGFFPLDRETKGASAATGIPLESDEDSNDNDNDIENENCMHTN
In short: as §1

USP16 = USP16 (UniProt Q9Y5T5)
In short: as §1

Measured: log2 ratio of Biotin-Ahx-Ub-VS probe labelling

USP16, sequence (Q9Y5T5 whole entry, looked up): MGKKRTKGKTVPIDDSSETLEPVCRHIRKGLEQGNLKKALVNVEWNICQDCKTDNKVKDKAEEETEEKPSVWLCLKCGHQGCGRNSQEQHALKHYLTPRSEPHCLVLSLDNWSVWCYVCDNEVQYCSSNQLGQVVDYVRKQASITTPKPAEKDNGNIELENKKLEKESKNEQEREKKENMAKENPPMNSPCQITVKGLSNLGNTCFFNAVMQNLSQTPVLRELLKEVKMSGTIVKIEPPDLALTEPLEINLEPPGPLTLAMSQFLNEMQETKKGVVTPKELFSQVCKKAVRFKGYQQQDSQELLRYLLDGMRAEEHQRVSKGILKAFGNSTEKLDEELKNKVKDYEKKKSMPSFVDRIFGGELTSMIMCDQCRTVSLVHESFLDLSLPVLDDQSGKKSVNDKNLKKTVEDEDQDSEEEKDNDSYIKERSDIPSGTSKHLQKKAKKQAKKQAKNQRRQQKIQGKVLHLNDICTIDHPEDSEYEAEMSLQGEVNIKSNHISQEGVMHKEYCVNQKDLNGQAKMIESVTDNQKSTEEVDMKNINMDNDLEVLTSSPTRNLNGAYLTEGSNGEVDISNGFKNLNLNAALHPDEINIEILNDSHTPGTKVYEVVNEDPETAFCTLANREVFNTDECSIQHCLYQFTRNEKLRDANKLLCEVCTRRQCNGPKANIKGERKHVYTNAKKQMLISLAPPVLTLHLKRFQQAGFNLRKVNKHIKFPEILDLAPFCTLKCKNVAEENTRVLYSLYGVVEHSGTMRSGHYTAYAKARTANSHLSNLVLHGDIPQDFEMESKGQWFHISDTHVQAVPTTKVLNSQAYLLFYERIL
UCHL1, sequence (P09936 whole entry, looked up): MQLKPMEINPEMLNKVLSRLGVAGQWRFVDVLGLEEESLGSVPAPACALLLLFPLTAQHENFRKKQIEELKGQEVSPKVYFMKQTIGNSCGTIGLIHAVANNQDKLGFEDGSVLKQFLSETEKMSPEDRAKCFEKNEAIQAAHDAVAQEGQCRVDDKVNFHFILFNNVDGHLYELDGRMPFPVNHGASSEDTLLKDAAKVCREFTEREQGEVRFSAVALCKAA
USP10, sequence (Q14694 whole entry): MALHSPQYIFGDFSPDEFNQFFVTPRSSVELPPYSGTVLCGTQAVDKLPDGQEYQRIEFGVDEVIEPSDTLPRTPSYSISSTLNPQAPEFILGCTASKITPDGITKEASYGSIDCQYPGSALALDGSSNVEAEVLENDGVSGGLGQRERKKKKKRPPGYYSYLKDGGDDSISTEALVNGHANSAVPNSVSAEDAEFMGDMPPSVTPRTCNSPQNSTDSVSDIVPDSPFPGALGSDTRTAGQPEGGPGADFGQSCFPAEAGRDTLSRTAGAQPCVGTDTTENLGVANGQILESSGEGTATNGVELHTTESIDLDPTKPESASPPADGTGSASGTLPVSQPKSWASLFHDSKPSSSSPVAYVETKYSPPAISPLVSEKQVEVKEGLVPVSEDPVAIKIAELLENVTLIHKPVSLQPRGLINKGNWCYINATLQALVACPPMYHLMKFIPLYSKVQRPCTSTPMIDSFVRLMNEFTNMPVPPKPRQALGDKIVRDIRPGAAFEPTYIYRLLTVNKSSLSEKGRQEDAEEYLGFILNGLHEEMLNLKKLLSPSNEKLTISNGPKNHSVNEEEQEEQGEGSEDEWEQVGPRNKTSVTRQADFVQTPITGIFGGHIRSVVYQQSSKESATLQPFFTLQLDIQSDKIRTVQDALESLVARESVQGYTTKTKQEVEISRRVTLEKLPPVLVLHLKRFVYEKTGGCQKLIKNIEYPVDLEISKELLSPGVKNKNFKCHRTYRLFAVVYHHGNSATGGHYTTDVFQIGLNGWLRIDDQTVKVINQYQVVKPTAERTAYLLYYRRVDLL

O=C(CCl)N1CCC(O)(Cc2ccc(F)cc2)C1 (stereo not given)
inactive: OTUD6B 0.0617 | OTUD7B -0.082 | PRPF8 -0.0432 | PSMD7 -0.209 | UCHL3 0.0281 | UCHL5 0.116 | USP10 -0.309 | USP15 -0.149 | USP16 0.246
active: UCHL1 -1.12
